Each structure is given as a SMILES string. Records with an inconclusive call do not appear. Where a call stands in place of a potency, no number is given. A number with no mark means an inactive call. Active and inactive are the calls of the source. Calls come from the whole dose curve; as a rule, active = well fitted cell-killing curve with a large enough effect in the repeat runs; inconclusive = weak or mixed curves, or effect the other way; inactive = flat fitted curve, though single readings scatter.

This experiment is described as follows: Caspase-3/7 induction in HepG2 cells by small molecules, qHTS cell viability counter screen (AID 1346981). Note: nearly all actives have a fitted effect of over 30% in size. The note with it: CellTiter-Fluor fluorescence, 17 h; series mostly up to 92.4 µM. From the text: U.S. Tox21 Program National Center for Advancing Translational Sciences [NCATS] NIH Chemical Genomics Center [NCGC] U.S. Environmental Protection Agency [EPA] National Institutes of Environmental Health Sciences [NIEHS] National Toxicology Program [NTP] U.S. Food and Drug Administration [FDA] Tox21 Assay Overview: Apoptosis is a process of programmed cell death and plays a central role in the development of multicellular organisms. It is a highly regulated process and induces cell death by activating caspases, which are the members of cysteine aspartic acid-specific protease (caspase) family. Caspases involved in apoptosis are classified by their mechanism of action as initiator caspases (caspase-2, -8, -9 and -10) and executioner caspases (caspase-3, -6, and -7). Inhibition of apoptosis results in number of cancers, autoimmune diseases, inflammatory diseases and viral infection. To identify small molecule compounds that induce apoptosis, a homogeneous, luminescent Caspase-Glo 3/7 assay was used. Wild type HepG2 cells were used to screen Tox21 libraries for identifying caspase-3/7 activity inducers. Also cytotoxicity of the compounds was tested in parallel by measuring the cell viability using CellTiter-Fluor assay system in the same wells.
Tox21 Assay Protocol Summary: HepG2 cells were dispensed at 2,000 per well in 5uL of culture medium into white solid bottom 1536-well plates (Corning Life Sciences, Corning, NY) using a Multidrop Combi (Thermo Scientific, Waltham, MA) dispenser. The assay plates were incubated at 37 C and 5% CO2 for 5hr, and then 23nL of compounds dissolved in DMSO and positive control were transferred using a Pintool station ([…], San Diego, CA). The assay plates were incubated at 37C and 5% CO2 for 17hr. For cytotoxicity read, after 16hr incubation at 37C, 1uL CellTiter-Fluor reagent (Promega Corporation, Madison, WI) was added to each well of the assay plates using Flying Reagent Dispenser (FRD, Aurora Discovery, San Diego, CA). After 1hr incubation at 37C and 5% CO2, the fluorescence signal was quantified using a ViewLux plate reader (PerkinElmer, Shelton, CT).
On the technique in general: qHTS replaces the single test concentration by a dilution series.
Turning to `ClC(Cl)(Br)Br`, the Potency entry is “inactive”.
Regarding `COC(C)(C)CCCC(C)CC=O` (stereo not given), the Potency entry was “inactive”.
On the same count and under the same terms, to `CC(C)NC(=O)NC(C)C` belongs “inactive”; to `CC(C)OC(=O)c1ccccc1`, “inactive”.
Take `Nc1cc(=O)[nH]c(N)n1`: the Potency entry is “inactive”.
On the same count and under the same terms, to `Brc1c(NC2=NCCN2)ccc2nccnc12` belongs “inactive”; to `CC(=O)CC(C)(C)C1CCCCC1`, “inactive”; to `CC1=CC(C)C(C=O)CC1` (stereo not given), “inactive”.
The same measure, in the same setting: to `CN1CCCC1` belongs “inactive”; to `Nc1c[n+](N2CCOCC2)no1`, “inactive”.
Same read-out and setting: to `O=[N+]([O-])c1ccc(F)cc1F` belongs “inactive”.
In the case of `CCc1nccnc1CC`, the activity change, negative = cytotoxicity is -4.23% [at 19 µM].
For the compound `CCO[Si](CCC1CCC2OC2C1)(OCC)OCC` (stereo not given), the Potency entry was “inactive”.
For `C=C[Si](OC(=C)C)(OC(=C)C)OC(=C)C`, the Potency entry is “inactive”.
Turning to `COC(=O)c1c(Cl)c(Cl)c(C(=O)OC)c(Cl)c1Cl`, the Potency result is “inactive”.
Same read-out and setting: then `C1CN(CCOCCN2CCOCC2)CCO1`, with “inactive”.
For the compound `CCOC(=O)CC(C)=O`, the Potency result was “inactive”.
Same read-out and setting: to `CS(=O)(=O)O` belongs “inactive”; to `CCOC(=O)C(=O)OCC`, “inactive”; to `CC(C[N+](C)(C)C)OC(N)=O` (stereo not given), “inactive”.
Consider `O=C(O)CN(CCOCCOCCN(CC(=O)O)CC(=O)O)CC(=O)O`, for which the activity change, negative = cytotoxicity is 2.16% [at 0.349 µM].
As for `N=C(N)c1ccc2cc(OC(=O)c3ccc(N=C(N)N)cc3)ccc2c1`, the Potency result was “inactive”.
The same measure, in the same setting: then `CC(=O)c1ccccc1O`, with “inactive”.
On the same count and under the same terms, to `CCC(C)C1CCCCC1=O` (stereo not given) belongs “inactive”.
In the case of `COc1ccc2c(c1)c(CC(=O)OCC(=O)O)c(C)n2C(=O)c1ccc(Cl)cc1`, the Potency entry was “inactive”.
The same measure, in the same setting: then `CCCC(=O)O[C@]1(C(=O)CO)CC[C@H]2[C@@H]3CCC4=CC(=O)CC[C@]4(C)[C@H]3[C@@H](O)C[C@@]21C`, with “inactive”.
In the case of `CCC(C)S` (stereo not given), the activity change, negative = cytotoxicity is -0.646% [at 3.27 µM].
Turning to `CCCCC(CC)COC(=O)c1ccccc1O` (stereo not given), the Potency entry is “inactive”.
The same measure, in the same setting: then `CC(=O)OCC(CCn1cnc2cnc(N)nc21)COC(C)=O`, with “inactive”; and `CCn1ccnc1CC1COc2ccccc2O1` (stereo not given), with “inactive”; and `CC(=O)OCC(=O)[C@@]1(O)CCC2C3CCC4=CC(=O)CC[C@]4(C)C3[C@@H](O)C[C@@]21C` (stereo not given in full), with “inactive”.
On the same count and under the same terms, then `O=C(CCCN1CCN(c2ccccn2)CC1)c1ccc(F)cc1`, with “inactive”.
In the case of `CCCCCCCCCCCCCC=O`, the activity change, negative = cytotoxicity was -0.047% [at 8.39 µM].
Turning to `CC(C(=O)O)c1ccc(CC2CCCC2=O)cc1` (stereo not given), the Potency entry is “inactive”.
On the same count and under the same terms, then `FC1(F)C(F)(F)C(F)(F)C2(F)C(F)(F)C(F)(F)C(F)(F)C(F)(F)C2(F)C1(F)F` (stereo not given), with “inactive”.
Take `Cc1cccn2c(=O)c(-c3nnn[nH]3)cnc12`: the activity change, negative = cytotoxicity was -1.23% [at 19 µM].
Regarding `COCCCOCCCOC`, the Potency result is “inactive”.
On the same count and under the same terms, to `C=C1CC[C@H]2C[C@@H]1C2(C)C` belongs “inactive”.
Still for that read-out and setting: to `Cc1cnc(NS(=O)(=O)c2ccc(N)cc2)nc1` belongs “inactive”.
Still for that read-out and setting: then `NC(=O)c1ccc(N)cc1`, with “inactive”.

These data come from PubChem BioAssay (Tox21).
